Screening results as filed in PubChem.
ERAP1 inh = blocks human ERAP1 aminopeptidase activity. Q9NZ08. recombinant ERAP1, Leu-AMC fluorescence, 60 min. inhibition, % at 10.7 µM. hit rate 0.15% among 340,000;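 active means mean replicate inhibition of at least 30%, or all replicates individually reaching that 30% level; inactive means mean below 30% and not every replicate reaching it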
Target sequence (Q9NZ08 whole entry, looked up): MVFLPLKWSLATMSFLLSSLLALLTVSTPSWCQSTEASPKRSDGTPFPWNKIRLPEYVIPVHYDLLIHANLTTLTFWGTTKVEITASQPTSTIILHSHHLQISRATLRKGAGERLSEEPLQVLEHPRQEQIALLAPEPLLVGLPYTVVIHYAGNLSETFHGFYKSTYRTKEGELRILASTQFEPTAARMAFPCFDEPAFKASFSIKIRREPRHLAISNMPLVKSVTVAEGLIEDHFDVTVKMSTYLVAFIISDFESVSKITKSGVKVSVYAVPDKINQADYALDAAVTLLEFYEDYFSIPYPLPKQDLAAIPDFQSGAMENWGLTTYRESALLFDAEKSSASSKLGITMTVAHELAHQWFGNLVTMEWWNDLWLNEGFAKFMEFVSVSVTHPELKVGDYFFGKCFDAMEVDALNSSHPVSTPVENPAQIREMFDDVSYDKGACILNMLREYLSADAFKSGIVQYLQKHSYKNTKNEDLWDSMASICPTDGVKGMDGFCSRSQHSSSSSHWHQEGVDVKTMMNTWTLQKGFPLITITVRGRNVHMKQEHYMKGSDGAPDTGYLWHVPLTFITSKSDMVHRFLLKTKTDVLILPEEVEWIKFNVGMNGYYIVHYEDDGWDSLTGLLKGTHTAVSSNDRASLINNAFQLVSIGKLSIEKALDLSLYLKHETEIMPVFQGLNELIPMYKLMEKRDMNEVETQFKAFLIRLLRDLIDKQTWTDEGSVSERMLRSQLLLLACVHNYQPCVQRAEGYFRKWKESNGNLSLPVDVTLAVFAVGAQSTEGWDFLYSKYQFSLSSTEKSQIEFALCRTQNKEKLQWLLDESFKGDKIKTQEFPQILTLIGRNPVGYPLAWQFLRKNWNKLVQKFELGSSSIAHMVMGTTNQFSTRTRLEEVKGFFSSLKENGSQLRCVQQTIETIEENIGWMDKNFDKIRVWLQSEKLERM
FGF22 binding = binders of recombinant human FGF22 by thermal shift; SYPRO orange fluorescence; percent of sucrose octasulfate shift, DMSO zero; activity (Tm shift, normalised), % at 9.99 µM; hit rate 1.5% among 340,000; AID 651658;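 active means mean Tm shift, scaled 0 neutral to 100 positive control, at about 1.3% or above, every replicate too, limit read from the data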
GSIS activator = GLuc luminescence reporter in INS-1E cells, primary screen for activators of glucose-dependent secretion of insulin | INS-1E GLuc reporter insulin secretion, 2-3 h | activation, % at 16.6 µM | hit rate 0.61% among 370,000;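 active means lowest replicate activation of at least 40%, so every replicate reaches that level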
CASP6 VEID inh = caspase-6 (human) enzyme inhibition. P55212. purified caspase-6, Z-VEID-R110 cleavage fluorescence. inhibition, % at 12.5 µM. hit rate 0.53% among 350,000. AID 686996;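 active means mean inhibition across replicates at least about 35%, with every replicate also reaching that limit, limit read from the data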
SIRT5 inh = inhibitors of human sirtuin-5 desuccinylase; Q9NXA8; Purified SirT5, succinyl-peptide AMC, trypsin-coupled fluorescence; inhibition, % at 15 µM; hit rate 1.1% among 330,000; in the data active means inhibition above about 15%
Large screens that a line does not name were inactive. Rows were chosen to be rich in hits. Some 3.3% of all compounds tested hit in one or more screens of this group.

O=C(CC(=O)c1cccc([N+](=O)[O-])c1)Nc1ccccc1Cl	FGF22 binding 44
CCC(C)n1nccc1NC(=O)C(C)Cl (stereo unspecified)	FGF22 binding 43.4
Cn1nc(C(=O)Nc2cccc(Cl)c2)cc1C(=O)Nc1cccc(Cl)c1	none
COC(=O)c1c(-c2ccc(OC)cc2)oc2ccc(-c3cc(OC)c(OC)c(OC)c3)cc12	SIRT5 inh 22.8
C[C@@H]1CN([C@@H](C)CO)C(=O)c2cc(NC(=O)CCN3CCOCC3)ccc2O[C@@H]1CN(C)Cc1ccc(Cl)c(Cl)c1	none
Cc1noc(C)c1S(=O)(=O)N(C)C[C@@H]1Oc2ccc(NC(=O)NC3CCCCC3)cc2CC(=O)N([C@@H](C)CO)C[C@@H]1C	none
CC(C)NC(=O)N(C)C[C@H]1Oc2ccc(NS(=O)(=O)c3ccc(Cl)cc3)cc2C(=O)N([C@@H](C)CO)C[C@H]1C	none
CN1C(=O)c2cc(NC(=O)Cc3cccs3)ccc2OC[C@H]2O[C@@H](CC(=O)NCCc3ccncc3)CC[C@@H]21	none
COCC(=O)N1C[C@@H](C)[C@@H](OC)CN(C)C(=O)c2cc(NC(=O)C3CCC3)ccc2OC[C@@H]1C	none (no result: ERAP1 inh, FGF22 binding, CASP6 VEID inh, SIRT5 inh)
CC1=C/C(=N\NC(=S)NCc2ccccc2)CC1	SIRT5 inh 18
COc1ccc(-c2ccccc2[C@H]2[C@@H](C#N)N(C(=O)C3CCCCC3)[C@H]2CO)cc1	none
CC(C)(C)C1CCC(CN2C(Nc3ccccc3)=NC[C@@H]2Cc2ccccc2)CC1 (stereo partly specified)	GSIS activator 86
CC(C)(C)NC(=O)CSc1nc2cccnc2n1C1CCCCC1	SIRT5 inh 20
CCCCn1c(=O)c(CC(C)=O)nc2ccccc21	FGF22 binding 44.2
CO[C@H]1CN(C)C(=O)c2ccc(NS(=O)(=O)c3ccc(Cl)cc3)cc2OC[C@H](C)N(C)C[C@@H]1C	none
CN(C)CCOC1(Cc2ccc(F)cc2)CCC(C(C)(C)C)CC1 (stereo unspecified)	none
O=C(N/N=C/c1cn(Cc2ccccc2)c2ccccc12)c1cc(O)cc(O)c1	CASP6 VEID inh 53
COc1ccc(N(C(=O)c2snc(C(N)=O)c2N)C(C(=O)NC2CCCC2)c2ccco2)c(OC)c1 (stereo unspecified)	CASP6 VEID inh 63
COC(=O)c1ccc(NC(=O)C2CCCN(S(=O)(=O)c3cnc[nH]3)C2)cc1 (stereo unspecified)	none (no result: SIRT5 inh)
NS(=O)(=O)c1ccc(N2C(=O)C3CC=CCC3C2=O)cc1 (stereo unspecified)	FGF22 binding 44
C[C@H](CO)N1C[C@H](C)[C@H](CN(C)C(=O)Nc2ccc(C(F)(F)F)cc2)Oc2c(NC(=O)c3ccc(-c4nccs4)cc3)cccc2C1=O	none
CC[C@@H](C)[C@H](CNC)NC[C@@H](Cc1cccc2ccccc12)NCCc1cccc(C(F)(F)F)c1	GSIS activator active (no result: CASP6 VEID inh, SIRT5 inh)
CO[C@H](CN(C)S(=O)(=O)c1cccc(Cl)c1)[C@H](C)CN([C@H](C)CO)S(=O)(=O)c1ccc(Cl)cc1	none (no result: SIRT5 inh)
Cc1noc(C)c1S(=O)(=O)NC(=O)C1(C)CCN1C(=O)C1(c2ccc(Cl)cc2)CCC1 (stereo unspecified)	GSIS activator 55 (no result: SIRT5 inh)
O=C(CSc1nnc(NC(=O)c2ccco2)s1)Nc1cccc(F)c1	SIRT5 inh 21.9
Cc1cc(NC(=S)N(Cc2ccc(Cl)cc2)Cc2ccc(C(=O)O)cc2)ccc1Cl	FGF22 binding 43.7
OC(CNCCC1C=Nc2ccccc21)Cn1c2ccc(Cl)cc2c2cc(Cl)ccc21 (stereo unspecified)	GSIS activator 647.4 (no result: ERAP1 inh, FGF22 binding, CASP6 VEID inh, SIRT5 inh)
CNC[C@H]1Oc2ccc(N(C)C)cc2C(=O)N([C@H](C)CO)C[C@H]1C	none
[O-]/C(=C(\C(=S)NCCN1CCOCC1)[n+]1ccccc1)c1ccc(Cl)s1	none
COc1ccccc1NC(=O)N[C@H]1CC[C@@H](CCNS(=O)(=O)c2ccc(F)cc2)O[C@@H]1CO	SIRT5 inh 19
COc1ccc(Cl)cc1NC(=S)N1CCN(C(=O)C2CCCO2)CC1 (stereo unspecified)	none
O=c1c2ccccc2nc(-c2ccco2)n1Cc1ccccc1	GSIS activator 64.1 (no result: ERAP1 inh, FGF22 binding, CASP6 VEID inh, SIRT5 inh)
CC(C)NC(=O)N(C)C[C@H]1Oc2ncc(C#CCc3ccccc3)cc2C(=O)N([C@@H](C)CO)C[C@@H]1C	SIRT5 inh 16
C[C@H]1CN([C@@H](C)CO)C(=O)c2cccc(NS(=O)(=O)c3cn(C)cn3)c2O[C@H]1CN(C)Cc1ccc2c(c1)OCO2	none
COc1ccc(N2CCN(Cc3cc(OC)c(O)c([N+](=O)[O-])c3)CC2)cc1	none (no result: ERAP1 inh, FGF22 binding, CASP6 VEID inh, SIRT5 inh)
Cc1ccc(-n2cc(CNCCc3cscn3)c(-c3ccc(F)cc3)n2)cc1	none
Cc1cc(F)ccc1NC(=O)C1CSC2(C)CCC(=O)N12 (stereo unspecified)	SIRT5 inh 18
O=C(O)C[C@@H]1CC[C@@H]2[C@H](COC[C@@H](O)CN2S(=O)(=O)c2ccc(F)cc2)O1	none
O=C(O)C1CCC(Cn2c(SCc3cc(=O)n4cc(Br)ccc4n3)nc3ccsc3c2=O)CC1 (stereo unspecified)	SIRT5 inh 16.7
C[C@H](CO)N1C[C@H](C)[C@H](CN(C)S(=O)(=O)Cc2ccccc2)OCc2ccccc2-c2c(n(C)c3ccccc23)C1=O	none
C/C(=N\NC(=O)c1ccc(CSc2nncn2C)cc1)c1cccs1	FGF22 binding 43.3
C[C@@H]1CN([C@H](C)CO)C(=O)c2cc(C#Cc3cccnc3)cnc2O[C@@H]1CN(C)C(=O)CN(C)C	none
CCOC(=O)C1=C(C)NC(=S)NC1C (stereo unspecified)	FGF22 binding 44
Cc1ccc(-n2cc(CNCCCn3ccnc3C)c(-c3ccc(F)cc3)n2)cc1	GSIS activator 44
CN(C(=O)CCc1nnc(CCCCc2ccccc2)o1)C1CC(C)(C)NC(C)(C)C1	SIRT5 inh 27
C[C@@H]1CN([C@@H](C)CO)C(=O)c2cc(NS(=O)(=O)c3cn(C)cn3)ccc2O[C@H]1CN(C)S(=O)(=O)c1cccs1	none
Cc1ccc(S(=O)(=O)N(C)C[C@@H]2OCCCC[C@@H](C)Oc3ccc(NS(=O)(=O)c4ccccc4)cc3C(=O)N([C@@H](C)CO)C[C@@H]2C)cc1	SIRT5 inh 21
COc1ccc(NC(=O)N(C)C[C@@H]2Oc3ccc(NC(=O)CCN4CCOCC4)cc3CC(=O)N([C@@H](C)CO)C[C@@H]2C)cc1	none
COCC#Cc1ccc2c(c1)O[C@H](CN(C)C)[C@@H](C)CN([C@H](C)CO)S2(=O)=O	none
CC(C)CCNC(=O)C1CCCN1C(=O)NC1CCCCC1 (stereo unspecified)	none (no result: ERAP1 inh, FGF22 binding, CASP6 VEID inh, SIRT5 inh)
CN(C[C@H]1[C@@H](c2ccc(C3=CCCC3)cc2)[C@@H](CO)N1CCC(F)(F)F)S(C)(=O)=O	SIRT5 inh 25 (no result: ERAP1 inh, FGF22 binding, CASP6 VEID inh)
Cc1cc(C(=O)Nc2cccc3c2O[C@H](CN(C)S(=O)(=O)c2ccc(F)cc2)[C@@H](C)CN([C@H](C)CO)C3=O)n(C)n1	none
O=C(C[C@H]1C[C@H]2c3cc(NC(=O)C4CCC4)ccc3O[C@H]2[C@H](CO)O1)NCCc1ccccc1	none
CC(C)c1cn(CC[C@H]2CC[C@@H](NC(=O)C3CCCC3)[C@@H](CO)O2)nn1	none
CC(C)c1ccc(NC(=O)C2=CC=CN3CCS(=O)(=O)N=C23)cc1	GSIS activator 50
